Measurements taken from PubChem BioAssay (Tox21).
Values joined by “and” are separate entries in the source; they are usually repeats but may differ in a detail not shown here. Identical values can stand only once. Results filed as inconclusive are left out. Entries that show only a call come without a potency. A structure can be active in one record and inactive in another. Active and inactive are the calls of the source. Unless noted, the call rests on the fitted dose curve; in most records, active means well fitted curve in the direction sought with a large enough effect in the repeat runs; inconclusive means weak or mixed curves; inactive means no such curve, though single readings can be large; an effect the other way counts as inactive or inconclusive.

Tests used:
[1] = qHTS assay to identify small molecule antagonists of the glucocorticoid receptor (GR) signaling pathway - cell viability counter screen (AID 720693); further: nearly all actives have a fitted effect of over 55% in size
[2] = qHTS assay for identifying genotoxic compounds that show differential cytotoxicity against isogenic chicken DT40 cell lines with known DNA damage response pathways - wild type cell line (AID 743012); further: nearly all actives have a fitted effect of over 60% in size
Outline: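 Quantitative HTS on parental DT40 cells: 40 h compound treatment at 37 C/5% CO2, with viability then determined by CellTiter-Glo luminescence. Values serve as the DNA repair-proficient reference for differential cytotoxicity.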

[3] = qHTS assay for identifying genotoxic compounds that show differential cytotoxicity against isogenic chicken DT40 cell lines with known DNA damage response pathways - Rev3 mutant cell line (AID 743014); further: nearly all actives have a fitted effect of over 55% in size
[4] = qHTS assay for identifying genotoxic compounds that show differential cytotoxicity against isogenic chicken DT40 cell lines with known DNA damage response pathways - Rad54/Ku70 mutant cell line (AID 743015); further: nearly all actives have a fitted effect of over 60% in size
[5] = qHTS assay to identify small molecule antagonists of the thyroid receptor (TR) signaling pathway - cell viability counter screen (AID 743064); further: nearly all actives have a fitted effect of over 50% in size
Outline: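 Rat GH3 pituitary tumor cells stably expressing two TR response elements driving luciferase were plated, rested 4 h, then dosed with library compounds and T3 (1 nM final). After 23.5 h at 37 °C, CellTiter-Fluor was added for 30 min and fluorescence recorded.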

[6] = qHTS assay to identify small molecule antagonists of the androgen receptor (AR) signaling pathway using the MDA cell line - cell viability counter screen (AID 743041; further: nearly all actives have a fitted effect of over 45% in size)
Outline: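 R1881-driven MDA-kb2 AR-luc cells, 3,000/well, were dosed with library compounds for 16 h; cell health came from CellTiter-Fluor fluorescence in the reporter wells.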

[7] = qHTS assay to identify small molecule antagonists of the androgen receptor (AR) signaling pathway - cell viability counter screen (AID 743033; further: nearly all actives have a fitted effect of over 45% in size)
[8] = target: Androgen receptor (Homo sapiens) (UniProt P10275); assay: qHTS assay to identify small molecule antagonists of the androgen receptor (AR) signaling pathway (AID 743035; active means well fitted inhibition curve with a large enough effect in the signal ratio in the repeat runs, not every such curve was filed as active; the % refers to the signal ratio)
Androgen receptor (Homo sapiens), sequence (P10275 whole entry, looked up): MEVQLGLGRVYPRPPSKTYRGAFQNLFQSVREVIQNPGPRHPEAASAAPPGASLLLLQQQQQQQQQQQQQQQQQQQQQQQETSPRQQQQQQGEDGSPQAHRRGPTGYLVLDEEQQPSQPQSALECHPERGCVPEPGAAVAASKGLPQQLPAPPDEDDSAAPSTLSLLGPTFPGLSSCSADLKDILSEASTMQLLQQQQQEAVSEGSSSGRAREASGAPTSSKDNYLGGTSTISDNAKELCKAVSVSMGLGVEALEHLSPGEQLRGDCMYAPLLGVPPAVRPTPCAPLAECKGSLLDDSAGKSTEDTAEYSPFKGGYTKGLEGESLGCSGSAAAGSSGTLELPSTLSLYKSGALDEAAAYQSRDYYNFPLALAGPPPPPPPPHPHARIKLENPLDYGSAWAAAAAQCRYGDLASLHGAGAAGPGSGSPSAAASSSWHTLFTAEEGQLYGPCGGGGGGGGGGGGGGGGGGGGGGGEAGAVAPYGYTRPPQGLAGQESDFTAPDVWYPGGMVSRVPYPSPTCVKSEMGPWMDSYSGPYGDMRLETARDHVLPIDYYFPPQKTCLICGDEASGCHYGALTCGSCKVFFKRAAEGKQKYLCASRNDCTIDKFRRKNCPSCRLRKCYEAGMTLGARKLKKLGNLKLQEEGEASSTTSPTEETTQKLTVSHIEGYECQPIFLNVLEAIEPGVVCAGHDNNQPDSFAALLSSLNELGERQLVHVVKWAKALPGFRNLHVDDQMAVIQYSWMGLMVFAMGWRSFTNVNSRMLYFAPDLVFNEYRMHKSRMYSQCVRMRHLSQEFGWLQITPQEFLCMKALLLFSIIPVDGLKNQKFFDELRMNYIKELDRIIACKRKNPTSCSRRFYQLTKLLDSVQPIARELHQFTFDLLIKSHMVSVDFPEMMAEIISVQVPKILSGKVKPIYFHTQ
Outline: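 Cell line: GeneBLAzer AR-UAS-bla GripTite (HEK293). Stimulus: R1881 added after compound. Exposure: 16 h, 37C, 5% CO2. Readout: LiveBLAzer B/G FRET fluorescence after 2 h at room temperature.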

[9] = target: Androgen receptor (Homo sapiens) (UniProt P10275); assay: qHTS assay to identify small molecule agonists of the androgen receptor (AR) signaling pathway using the MDA cell line (AID 743040; further: nearly all actives have a fitted effect of over 20% in size)
Outline: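 After a 5 h incubation at 37C and 0% CO2, MDA-kb2 reporter cells were dosed with compounds in DMSO and kept 16 h under the same conditions. Luciferase activity was then read as luminescence with ONE-Glo.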

[10] = target: Androgen receptor (Homo sapiens) (UniProt P10275); assay: qHTS assay to identify small molecule antagonists of the androgen receptor (AR) signaling pathway using the MDA cell line (AID 743042; further: nearly all actives have a fitted effect of over 55% in size)
Outline: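 Antagonist mode: compounds plus R1881 agonist added to MDA-kb2 AR-luc cells, incubated 16 h at 37C. Luciferase reporter luminescence quantified, with multiplexed CellTiter-Fluor readout for cell viability.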
Potency means the concentration at half of the fitted maximal effect.

Row | Compound | Potency [1] | Potency [2] | Potency [3] | Potency [4] | Potency [5] | Potency [6] | Potency [7] | Potency [8] | Potency [9] | Potency [10]
1 | CC(=O)OC1(c2ccccc2)CCN(CCc2ccccc2)CC1 | inactive | 4.43 µM (active) | 4.43 µM (active) | 4.43 µM (active) | 31.4 µM (active) | – | – | – | – | –
2 | O=[N+]([O-])O.O=[N+]([O-])O.[Cd] | inactive | 43.3 µM (active) | – | 61.1 µM (active) | – | inactive | – | – | – | –
3 | Oc1ccc(C(=C(Cl)Cl)c2ccc(O)cc2)cc1 | inactive | inactive | – | inactive | inactive | inactive | inactive | – | – | –
4 | Cc1cc(N=Nc2ccccc2C)ccc1N | 49 µM (active) | 27.3 µM (active) | – | 27.3 µM (active) and 19.3 µM (active) | 24.3 µM (active) | – | inactive | 21.9 µM (active) | inactive | inactive
5 | CC(C)CCCCCOC(=O)c1ccccc1C(=O)OCCCCCC(C)C | inactive | inactive | – | inactive | – | – | inactive | – | – | –
6 | Cc1cc(C)cc(OP(=O)(Oc2cc(C)cc(C)c2)Oc2cc(C)cc(C)c2)c1 | inactive | inactive | – | inactive | inactive | – | inactive | – | – | –
7 | CCCCCCCCCC[N+](C)(C)CCCCCCCCCC | 24.5 µM (active) | 668 nM (active) and 433 nM (active) | – | 1.06 µM (active) and 344 nM (active) | 5.96 µM (active) and 12.2 µM (active) | 24.8 µM (active) and 30.6 µM (active) | 16.9 µM (active) and 19.5 µM (active) | – | – | –
8 | CCOP(=S)(OCC)OC(Cl)C(Cl)(Cl)Cl (stereo unspecified) | inactive | inactive | – | inactive | inactive | inactive | – | – | – | –
9 | CC1(C)[C@H](C(=O)O[C@H](C#N)c2cccc(Oc3ccccc3)c2)[C@@H]1/C=C(\Cl)C(F)(F)F | inactive | 50.5 µM (active) | 50.5 µM (active) | 40.1 µM (active) | inactive | inactive | – | – | – | –
10 | CC(C)(C)c1ccc(CSc2cnn(C(C)(C)C)c(=O)c2Cl)cc1 | inactive | 0.0097 µM (active) | 0.0193 µM (active) | 0.0109 µM (active) | 54.5 µM (active) | 0.0306 µM (active) | – | – | – | –
11 | C[C@H]1CC[C@@H]2[C@@H](C)[C@H]3[C@H](C[C@H]4[C@@H]5CC=C6CC(O[C@@H]7O[C@H](CO)[C@H](O)[C@H](O[C@@H]8O[C@H](CO)[C@@H](O)[C@H](O)[C@H]8O)[C@H]7O[C@H]7O[C@@H](C)[C@H](O)[C@@H](O)[C@H]7O)CC[C@]6(C)[C@H]5CC[C@]34C)N2C1 (stereo partly specified) | inactive | 26.6 µM (active) and inactive | inactive | 26.6 µM (active) and inactive | 18.8 µM (active) and inactive | – | – | – | – | –
12 | CN(C)CCc1c[nH]c2ccc(O)cc12 | inactive | inactive | – | inactive | inactive | inactive | inactive | inactive | inactive | inactive
13 | c1ccc2c(c1)OCC(C1=NCCN1)O2 (stereo unspecified) | inactive | 5.31 µM (active) | – | 8.41 µM (active) | 7.5 µM (active) | – | inactive | – | – | –
14 | CC(=O)c1cc(C(C)(C)C)cc2c1CCC2(C)C | inactive | inactive | inactive | – | 43.3 µM (active) | – | inactive | – | – | –
15 | O=[N+]([O-])c1cc([N+](=O)[O-])c2ccccc2c1 | inactive | 6.11 µM (active) | – | 7.52 µM (active) | – | inactive | inactive | – | inactive | –
16 | CCCCCCCCCCCCCC[P+](CCCCCC)(CCCCCC)CCCCCC (tested in a mixture with another compound) | 2.75 µM (active) | 3.44 µM (active) | – | 3.06 µM (active) | 2.43 µM (active) | 4.33 µM (active) | – | – | – | –
17 | Oc1c(Br)c(Br)c(Br)c(Br)c1Br | inactive | inactive | inactive | inactive | – | inactive | – | – | inactive | inactive
18 | Clc1ccc(CSC(Cn2ccnc2)c2ccc(Cl)cc2Cl)cc1 (stereo unspecified) | inactive | 10.1 µM (active) | – | 12.7 µM (active) | – | – | – | – | – | –
19 | CC1(C)C(/C=C(\Cl)C(F)(F)F)C1C(=O)OC(C#N)c1cccc(Oc2ccccc2)c1 (stereo unspecified) | inactive | inactive | inactive | inactive | inactive | inactive | – | – | – | –
20 | CC(Cc1ccc(C(C)(C)C)cc1)CN1C[C@@H](C)O[C@@H](C)C1 (stereo partly specified) | inactive | 9.69 µM (active) | 5.45 µM (active) | 4.86 µM (active) | inactive | inactive | – | – | – | –
21 | O=C1c2ccccc2C(=O)C1C(=O)C(c1ccccc1)c1ccc(Cl)cc1 (stereo unspecified) | 19.5 µM (active) | 27.3 µM (active) | – | 21.7 µM (active) | 27.3 µM (active) | – | 13.8 µM (active) | – | inactive | 15.4 µM (active)
22 | N#CCCSCCC#N | inactive | inactive | – | inactive | inactive | – | inactive | inactive | inactive | inactive

Row | Compound | Potency [1] | Potency [2] | Potency [3] | Potency [4] | Potency [5] | Potency [6] | Potency [7] | Potency [8] | Potency [9] | Potency [10]
23 | C[C@]12Cc3nonc3C[C@@H]1CC[C@@H]1[C@@H]2CC[C@@]2(C)[C@H]1CC[C@]2(C)O | inactive | 11.9 µM (active) | 13.3 µM (active) | 18.8 µM (active) | 29.8 µM (active) | – | – | – | 0.0019 µM (active) | 29.8 µM (active)
24 | CCOC(=O)CC(=O)CCl | inactive | 61.1 µM (active) | – | 24.3 µM (active) | 61.1 µM (active) | inactive | – | – | inactive | inactive
25 | CC[C@H]1C[C@@H]2C[C@H]3c4[nH]c5ccc(OC)cc5c4CCN(C2)[C@@H]13 | inactive | 23.9 µM (active) | – | 53.5 µM (active) | 60.1 µM (active) | inactive | inactive | – | inactive | inactive
26 | O=C/C(Cl)=C(/Cl)C(=O)O | inactive | 17.2 µM (active) | – | 21.7 µM (active) | – | – | – | – | – | –
27 | CCCN(CC)CC1COC2(CCC(C(C)(C)C)CC2)O1 (stereo unspecified) | inactive | 5.45 µM (active) | – | 1.22 µM (active) | – | – | inactive | – | – | –
28 | Clc1ccc(CO/N=C(\Cn2ccnc2)c2ccc(Cl)cc2Cl)c(Cl)c1 | inactive | 13.3 µM (active) | 26.6 µM (active) | 21.1 µM (active) | – | inactive | – | – | – | –
29 | CC(=O)[O-].CC(=O)[O-].[Hg+2] | 6.16 µM (active) | 1.54 µM (active) | – | 1.09 µM (active) | 1.37 µM (active) | – | 11 µM (active) | – | – | –
30 | CC(C)OC(=O)C(O)(c1ccc(Cl)cc1)c1ccc(Cl)cc1 | inactive | 8.63 µM (active) | 6.86 µM (active) | 7.7 µM (active) | 61.1 µM (active) | – | – | – | – | –
31 | CCCN(CCC)c1c([N+](=O)[O-])cc(S(N)(=O)=O)cc1[N+](=O)[O-] | 58.6 µM (active) | 2.06 µM (active) | – | 22.1 µM (active) | 48.7 µM (active) | 51.8 µM (active) | 20.8 µM (active) | – | – | –
32 | BrC(Br)Br | inactive | inactive | inactive | inactive | inactive | inactive | – | – | – | –
33 | CCCOCC(=Nc1ccc(Cl)cc1C(F)(F)F)n1ccnc1 | 15.5 µM (active) | 4.32 µM (active) | – | 4.32 µM (active) | 7.69 µM (active) | 61.1 µM (active) | 12.3 µM (active) | – | – | –
34 | O=C(O)c1cc[c]([Hg][Cl])cc1 | inactive | inactive | 1.93 µM (active) | 1.54 µM (active) | 17.2 µM (active) | inactive | – | – | – | –
35 | Oc1ccc(C(c2ccc(O)cc2)(C(F)(F)F)C(F)(F)F)cc1 | inactive | inactive and 61.1 µM (active) | – | inactive and 48.6 µM (active) | 24.2 µM (active) and 61.1 µM (active) | inactive | – | – | – | –
36 | Cc1cc(C)c(C2=C(OC(=O)CC(C)(C)C)C3(CCCC3)OC2=O)c(C)c1 | inactive | inactive | – | inactive | inactive | – | inactive | – | – | –
37 | Clc1ccc(CCC(Cn2ccnc2)Sc2c(Cl)cccc2Cl)cc1 (stereo unspecified) | inactive | 12.7 µM (active) | – | – | inactive | inactive | inactive | – | – | –
38 | CC(C)(C)OO | – | inactive | inactive | inactive | inactive | inactive | inactive | inactive | inactive | inactive
39 | Cc1cc(SCc2sc(-c3ccc(C(F)(F)F)c(F)c3)nc2C)ccc1OCC(=O)O | – | 54.5 µM (active) | 34.4 µM (active) | 54.5 µM (active) | – | – | 38.9 µM (active) | – | – | –
40 | ClC1=C(Cl)[C@]2(Cl)[C@H]3[C@H]([C@H]4C=C[C@H]3C4)[C@@]1(Cl)C2(Cl)Cl | inactive | – | – | 61.1 µM (active) | – | – | inactive | – | – | –
41 | ClCc1ccc(Cl)cc1Cl | inactive | inactive | – | inactive | inactive | – | – | – | – | –
42 | C=CCC1=C(C)C(OC(=O)C2C(C=C(C)C)C2(C)C)CC1=O (stereo unspecified) | 46.3 µM (active) | 10.3 µM (active) | – | 18.7 µM (active) | 49.3 µM (active) | – | – | – | – | –
43 | OC(c1ccc(Cl)cc1)(c1ccc(Cl)cc1)C(Cl)(Cl)Cl | – | 61.1 µM (active) | 48.6 µM (active) | 48.6 µM (active) | – | – | – | – | – | –
44 | O=c1oc2ccccc2c(O)c1Cc1c(O)c2ccccc2oc1=O | – | inactive | inactive | inactive | inactive | inactive | inactive | inactive | inactive | inactive
